For 1 sequence, binding signal results are on record in PMC7862700, “An all-to-all approach to the identification of sequence-specific readers for epigenetic DNA modifications on cytosine”.

What all share (test): DAPPL (digital affinity profiling via proximity ligation, sequencing); 10 mM Tris-HCl pH 7.5, 50 mM NaCl, 1 mM DTT, 4% glycerol, room temperature, 30 min; GST-TFs on glutathione beads, 16-mer random dsDNA library, 0.1% formaldehyde crosslink after washing; high values mean tight binding
Conditions in all cases: protein: recombinant; tags: N-terminal GST; dsDNA, one strand shown

One test concerns the target T1, ELK1 (Homo sapiens, UniProt P19419 1-428).
T1 sequence: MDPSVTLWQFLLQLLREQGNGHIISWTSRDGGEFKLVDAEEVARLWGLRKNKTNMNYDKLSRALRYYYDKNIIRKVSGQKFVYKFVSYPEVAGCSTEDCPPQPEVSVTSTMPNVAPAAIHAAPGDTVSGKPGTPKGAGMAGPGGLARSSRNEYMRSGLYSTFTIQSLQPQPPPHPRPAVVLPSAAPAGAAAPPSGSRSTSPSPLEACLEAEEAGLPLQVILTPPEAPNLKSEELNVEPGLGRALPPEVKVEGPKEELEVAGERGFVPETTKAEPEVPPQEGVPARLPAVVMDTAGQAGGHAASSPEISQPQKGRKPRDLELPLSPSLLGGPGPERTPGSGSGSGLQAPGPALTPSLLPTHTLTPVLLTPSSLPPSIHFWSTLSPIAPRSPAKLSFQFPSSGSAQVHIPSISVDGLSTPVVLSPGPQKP
Summed up:
(§1)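 Each value of binding signal is a hexamer's read frequency for a factor divided by the same hexamer's frequency in the tag-only sample. Barcoded, bead-captured GST fusions of human transcription factors made in yeast were pooled with that sample and incubated with 200 nmole of a random double-stranded 16-mer DNA library in Tris/NaCl/DTT/glycerol buffer at room temperature for 30 min. Washing, 0.1% formaldehyde crosslinking, proximity ligation, PCR and Illumina NextSeq500 sequencing followed.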

For another test, the target named is T2, GABPA (Homo sapiens, UniProt Q06546 1-454).
T2 sequence: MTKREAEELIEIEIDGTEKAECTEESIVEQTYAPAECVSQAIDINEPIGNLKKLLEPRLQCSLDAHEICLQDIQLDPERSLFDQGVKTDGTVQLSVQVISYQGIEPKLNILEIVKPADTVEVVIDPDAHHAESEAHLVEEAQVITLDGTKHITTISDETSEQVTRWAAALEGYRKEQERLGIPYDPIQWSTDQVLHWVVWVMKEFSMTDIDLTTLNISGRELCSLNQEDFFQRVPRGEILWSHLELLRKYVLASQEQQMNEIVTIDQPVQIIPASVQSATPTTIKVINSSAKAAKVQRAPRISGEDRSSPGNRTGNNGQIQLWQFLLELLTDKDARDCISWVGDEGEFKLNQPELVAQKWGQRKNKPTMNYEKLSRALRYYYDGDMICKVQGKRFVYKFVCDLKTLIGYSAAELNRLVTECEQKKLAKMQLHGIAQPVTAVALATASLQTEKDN
The method in brief: as §1

The target in the next test is T3, ERG (Homo sapiens, UniProt P11308 1-479).
T3 sequence: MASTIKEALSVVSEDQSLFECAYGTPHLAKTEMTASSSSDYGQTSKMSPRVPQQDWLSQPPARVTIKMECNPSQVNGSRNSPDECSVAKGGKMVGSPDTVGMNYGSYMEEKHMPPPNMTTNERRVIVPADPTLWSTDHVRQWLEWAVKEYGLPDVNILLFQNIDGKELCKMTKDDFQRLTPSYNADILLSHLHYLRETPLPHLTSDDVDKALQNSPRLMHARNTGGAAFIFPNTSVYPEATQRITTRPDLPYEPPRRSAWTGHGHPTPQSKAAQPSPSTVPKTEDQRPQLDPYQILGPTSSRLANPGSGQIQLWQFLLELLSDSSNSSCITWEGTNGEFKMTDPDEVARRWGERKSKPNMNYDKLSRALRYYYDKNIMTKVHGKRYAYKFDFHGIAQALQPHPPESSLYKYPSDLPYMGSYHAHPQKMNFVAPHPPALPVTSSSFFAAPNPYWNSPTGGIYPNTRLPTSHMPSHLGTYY
Summed up:
as §1

In a further test the target is ELF1 (Homo sapiens, UniProt P32519 1-619). Summed up:
as §1

The target of a further test is T4, EHF (Homo sapiens, UniProt Q9NZC4 1-300).
T4 sequence: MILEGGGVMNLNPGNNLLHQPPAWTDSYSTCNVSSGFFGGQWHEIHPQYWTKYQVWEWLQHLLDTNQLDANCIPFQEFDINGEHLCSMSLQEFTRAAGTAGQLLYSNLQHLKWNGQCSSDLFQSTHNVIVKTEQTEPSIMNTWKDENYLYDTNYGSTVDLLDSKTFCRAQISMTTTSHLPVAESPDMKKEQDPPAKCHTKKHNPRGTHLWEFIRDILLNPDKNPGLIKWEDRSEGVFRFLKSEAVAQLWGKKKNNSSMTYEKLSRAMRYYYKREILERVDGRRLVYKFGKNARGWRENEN
The method in brief: as §1

The target in the next test is SPI1 (Homo sapiens, UniProt P17947 1-270). Summed up:
as §1

Another test concerns the target SPIB (Homo sapiens, UniProt Q01892 1-262). Summed up:
as §1

In a further test the target is T5, SPIC (Homo sapiens, UniProt Q8N5J4 1-248).
T5 sequence: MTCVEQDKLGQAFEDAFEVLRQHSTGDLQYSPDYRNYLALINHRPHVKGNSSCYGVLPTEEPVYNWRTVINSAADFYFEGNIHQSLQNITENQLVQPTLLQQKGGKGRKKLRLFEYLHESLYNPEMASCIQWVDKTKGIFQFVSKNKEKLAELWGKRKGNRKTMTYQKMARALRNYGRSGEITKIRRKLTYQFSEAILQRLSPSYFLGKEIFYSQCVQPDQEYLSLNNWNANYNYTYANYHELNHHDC
Summed up:
as §1

The target in another test is ELF4 (Homo sapiens, UniProt Q99607 1-663). Summed up:
as §1

A further test addresses T6, ELK4 (Homo sapiens, UniProt P28324-2 1-405).
T6 sequence: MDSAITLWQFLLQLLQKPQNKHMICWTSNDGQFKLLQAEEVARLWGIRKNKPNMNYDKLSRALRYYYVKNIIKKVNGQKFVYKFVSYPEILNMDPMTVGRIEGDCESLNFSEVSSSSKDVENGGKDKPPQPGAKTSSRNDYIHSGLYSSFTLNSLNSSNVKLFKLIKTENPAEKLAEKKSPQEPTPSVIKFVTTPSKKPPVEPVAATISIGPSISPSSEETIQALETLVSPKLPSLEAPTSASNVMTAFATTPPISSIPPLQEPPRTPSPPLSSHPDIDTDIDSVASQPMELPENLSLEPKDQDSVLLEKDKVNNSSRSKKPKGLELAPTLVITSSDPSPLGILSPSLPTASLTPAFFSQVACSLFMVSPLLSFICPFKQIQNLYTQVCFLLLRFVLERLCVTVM
The method in brief:
as §1

The next test concerns the target T7, ELF3 (Homo sapiens, UniProt P78545 1-371).
T7 sequence: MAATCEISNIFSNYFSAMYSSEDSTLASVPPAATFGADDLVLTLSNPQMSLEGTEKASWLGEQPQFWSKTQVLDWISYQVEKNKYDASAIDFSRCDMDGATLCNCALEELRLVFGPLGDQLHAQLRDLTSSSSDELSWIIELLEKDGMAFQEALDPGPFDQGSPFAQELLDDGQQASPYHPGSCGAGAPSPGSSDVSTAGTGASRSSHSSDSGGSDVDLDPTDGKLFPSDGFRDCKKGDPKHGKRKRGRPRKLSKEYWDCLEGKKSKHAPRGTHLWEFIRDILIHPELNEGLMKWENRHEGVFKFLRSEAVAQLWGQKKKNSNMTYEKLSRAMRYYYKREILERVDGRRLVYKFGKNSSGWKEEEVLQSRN
Summed up: as §1

For the next test, the target named is ETV1 (Homo sapiens, UniProt P50549 1-477). Summed up: as §1
A further test concerns the target T8, ERF (Homo sapiens, UniProt P50548 1-548).
T8 sequence: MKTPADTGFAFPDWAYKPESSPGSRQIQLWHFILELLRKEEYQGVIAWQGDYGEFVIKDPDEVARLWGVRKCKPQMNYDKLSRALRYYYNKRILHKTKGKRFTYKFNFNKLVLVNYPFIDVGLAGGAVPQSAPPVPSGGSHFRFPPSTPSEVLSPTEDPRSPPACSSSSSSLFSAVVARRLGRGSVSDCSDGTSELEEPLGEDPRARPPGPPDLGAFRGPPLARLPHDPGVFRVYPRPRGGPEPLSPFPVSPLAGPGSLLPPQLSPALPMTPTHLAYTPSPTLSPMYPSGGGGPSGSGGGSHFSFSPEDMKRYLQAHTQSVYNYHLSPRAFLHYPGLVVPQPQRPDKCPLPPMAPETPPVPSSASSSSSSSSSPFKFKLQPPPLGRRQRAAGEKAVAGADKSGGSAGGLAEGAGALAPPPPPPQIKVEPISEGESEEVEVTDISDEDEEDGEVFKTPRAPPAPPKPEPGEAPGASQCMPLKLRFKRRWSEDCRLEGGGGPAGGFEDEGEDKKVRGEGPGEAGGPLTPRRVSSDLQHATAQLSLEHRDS
Summed up:
as §1

A further test has as its target T9, ETV3L (Homo sapiens, UniProt Q6ZN32 1-361).
T9 sequence: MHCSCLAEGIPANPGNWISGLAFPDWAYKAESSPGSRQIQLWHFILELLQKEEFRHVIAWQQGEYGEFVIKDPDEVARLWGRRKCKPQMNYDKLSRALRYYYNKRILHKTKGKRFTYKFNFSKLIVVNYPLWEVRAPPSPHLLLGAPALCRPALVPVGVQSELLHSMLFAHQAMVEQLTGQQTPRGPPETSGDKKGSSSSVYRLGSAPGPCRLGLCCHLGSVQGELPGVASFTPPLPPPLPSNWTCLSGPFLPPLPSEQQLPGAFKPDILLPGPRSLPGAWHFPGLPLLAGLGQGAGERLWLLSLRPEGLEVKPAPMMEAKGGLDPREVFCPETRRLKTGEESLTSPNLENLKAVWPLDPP
Summed up:
as §1

The target in the next test is T10, ETS2 (Homo sapiens, UniProt P15036 1-469).
T10 sequence: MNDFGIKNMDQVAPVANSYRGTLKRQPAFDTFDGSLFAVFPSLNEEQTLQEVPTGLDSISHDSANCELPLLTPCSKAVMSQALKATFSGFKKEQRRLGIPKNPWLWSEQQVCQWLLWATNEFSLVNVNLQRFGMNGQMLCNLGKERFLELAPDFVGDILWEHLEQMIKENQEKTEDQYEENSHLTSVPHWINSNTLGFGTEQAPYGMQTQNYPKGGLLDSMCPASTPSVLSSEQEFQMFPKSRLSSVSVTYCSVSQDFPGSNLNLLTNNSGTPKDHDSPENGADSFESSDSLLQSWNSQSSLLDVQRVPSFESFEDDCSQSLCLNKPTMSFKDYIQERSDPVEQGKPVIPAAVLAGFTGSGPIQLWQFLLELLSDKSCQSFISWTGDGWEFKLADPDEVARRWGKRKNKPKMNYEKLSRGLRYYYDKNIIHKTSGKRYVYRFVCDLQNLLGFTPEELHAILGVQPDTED
Summed up: as §1

In another test the target is T11, SPDEF (Homo sapiens, UniProt O95238 1-335).
T11 sequence: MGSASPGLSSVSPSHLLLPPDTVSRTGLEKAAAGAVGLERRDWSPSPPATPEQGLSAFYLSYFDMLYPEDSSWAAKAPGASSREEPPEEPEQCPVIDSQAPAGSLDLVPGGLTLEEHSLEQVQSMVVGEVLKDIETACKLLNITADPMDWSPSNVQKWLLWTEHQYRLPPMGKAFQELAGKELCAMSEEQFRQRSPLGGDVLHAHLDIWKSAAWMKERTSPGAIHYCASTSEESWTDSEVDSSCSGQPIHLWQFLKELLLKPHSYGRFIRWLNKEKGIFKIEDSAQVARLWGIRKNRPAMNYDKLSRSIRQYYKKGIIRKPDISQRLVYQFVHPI
The method in brief:
as §1

A further test concerns the target T12, ETV7 (Homo sapiens, UniProt Q9Y603 1-341).
T12 sequence: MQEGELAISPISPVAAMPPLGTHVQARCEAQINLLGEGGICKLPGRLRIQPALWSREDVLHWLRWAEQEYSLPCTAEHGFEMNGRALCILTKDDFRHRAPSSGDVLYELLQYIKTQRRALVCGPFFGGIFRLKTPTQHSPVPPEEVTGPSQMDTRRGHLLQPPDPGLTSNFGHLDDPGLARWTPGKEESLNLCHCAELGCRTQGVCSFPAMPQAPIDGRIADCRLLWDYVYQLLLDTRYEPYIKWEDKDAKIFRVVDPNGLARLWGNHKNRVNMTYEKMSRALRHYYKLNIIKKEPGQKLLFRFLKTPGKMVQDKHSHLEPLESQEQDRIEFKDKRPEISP
Summed up:
as §1

The target in the next test is T13, ETV3 (Homo sapiens, UniProt P41162-2 1-143).
T13 sequence: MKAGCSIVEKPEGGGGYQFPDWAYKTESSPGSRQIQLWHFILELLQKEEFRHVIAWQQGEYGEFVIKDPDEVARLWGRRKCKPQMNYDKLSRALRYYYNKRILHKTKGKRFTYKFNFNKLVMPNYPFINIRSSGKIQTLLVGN
The method in brief:
as §1

A further test deals with ETV6 (Homo sapiens, UniProt P41212 1-452). The method in brief: as §1
ETV6, sequence (P41212 whole entry): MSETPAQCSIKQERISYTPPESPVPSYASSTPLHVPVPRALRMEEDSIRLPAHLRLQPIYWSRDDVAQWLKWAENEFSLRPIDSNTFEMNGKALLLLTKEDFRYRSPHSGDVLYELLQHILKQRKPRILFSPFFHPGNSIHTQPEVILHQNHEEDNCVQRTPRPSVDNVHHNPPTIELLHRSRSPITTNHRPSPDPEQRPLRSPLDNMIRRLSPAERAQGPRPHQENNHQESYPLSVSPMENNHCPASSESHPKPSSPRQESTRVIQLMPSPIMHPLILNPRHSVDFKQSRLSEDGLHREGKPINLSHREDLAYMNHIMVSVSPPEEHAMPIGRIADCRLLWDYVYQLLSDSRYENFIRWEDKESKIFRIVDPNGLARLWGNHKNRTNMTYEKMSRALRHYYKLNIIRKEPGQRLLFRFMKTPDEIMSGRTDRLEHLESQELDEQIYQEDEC

SPIB, sequence (Q01892 whole entry): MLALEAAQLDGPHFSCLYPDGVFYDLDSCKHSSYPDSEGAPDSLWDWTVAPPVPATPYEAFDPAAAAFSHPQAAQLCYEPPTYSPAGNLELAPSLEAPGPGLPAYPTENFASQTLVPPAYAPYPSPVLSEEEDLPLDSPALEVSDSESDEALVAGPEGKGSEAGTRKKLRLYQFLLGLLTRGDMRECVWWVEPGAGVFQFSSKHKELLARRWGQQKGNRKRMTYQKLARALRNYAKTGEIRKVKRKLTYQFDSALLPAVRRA
ELF4, sequence (Q99607 whole entry): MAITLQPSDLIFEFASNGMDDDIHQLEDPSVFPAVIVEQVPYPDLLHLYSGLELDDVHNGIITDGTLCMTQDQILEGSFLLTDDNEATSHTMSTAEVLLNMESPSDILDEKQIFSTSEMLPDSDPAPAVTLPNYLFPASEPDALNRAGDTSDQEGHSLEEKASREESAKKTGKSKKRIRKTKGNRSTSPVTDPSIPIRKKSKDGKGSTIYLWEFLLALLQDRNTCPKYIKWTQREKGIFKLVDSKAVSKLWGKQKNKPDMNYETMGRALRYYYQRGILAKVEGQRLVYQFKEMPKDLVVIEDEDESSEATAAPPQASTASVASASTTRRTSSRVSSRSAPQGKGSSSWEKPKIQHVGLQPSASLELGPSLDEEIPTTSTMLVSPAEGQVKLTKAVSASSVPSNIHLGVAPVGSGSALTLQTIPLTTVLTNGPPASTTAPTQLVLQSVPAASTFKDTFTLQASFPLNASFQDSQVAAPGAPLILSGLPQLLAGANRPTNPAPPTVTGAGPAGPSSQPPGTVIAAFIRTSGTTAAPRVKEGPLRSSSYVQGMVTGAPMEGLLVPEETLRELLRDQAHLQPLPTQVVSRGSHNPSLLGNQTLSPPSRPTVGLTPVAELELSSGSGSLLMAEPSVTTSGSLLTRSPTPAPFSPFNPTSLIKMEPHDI
ETV1, sequence (P50549 whole entry): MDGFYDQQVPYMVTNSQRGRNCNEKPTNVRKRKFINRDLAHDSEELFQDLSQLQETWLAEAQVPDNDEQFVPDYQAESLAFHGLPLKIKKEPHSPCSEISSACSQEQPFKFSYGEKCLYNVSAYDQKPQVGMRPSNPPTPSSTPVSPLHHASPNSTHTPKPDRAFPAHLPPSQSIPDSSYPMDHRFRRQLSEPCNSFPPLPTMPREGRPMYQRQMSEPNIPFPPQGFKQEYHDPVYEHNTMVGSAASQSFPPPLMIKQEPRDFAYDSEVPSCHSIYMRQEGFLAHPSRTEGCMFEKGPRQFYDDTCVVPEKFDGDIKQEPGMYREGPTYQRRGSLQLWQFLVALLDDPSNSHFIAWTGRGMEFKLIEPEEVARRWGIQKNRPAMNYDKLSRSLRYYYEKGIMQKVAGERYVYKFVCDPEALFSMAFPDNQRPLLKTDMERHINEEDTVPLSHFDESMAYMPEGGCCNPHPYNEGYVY
ELF1, sequence (P32519 whole entry): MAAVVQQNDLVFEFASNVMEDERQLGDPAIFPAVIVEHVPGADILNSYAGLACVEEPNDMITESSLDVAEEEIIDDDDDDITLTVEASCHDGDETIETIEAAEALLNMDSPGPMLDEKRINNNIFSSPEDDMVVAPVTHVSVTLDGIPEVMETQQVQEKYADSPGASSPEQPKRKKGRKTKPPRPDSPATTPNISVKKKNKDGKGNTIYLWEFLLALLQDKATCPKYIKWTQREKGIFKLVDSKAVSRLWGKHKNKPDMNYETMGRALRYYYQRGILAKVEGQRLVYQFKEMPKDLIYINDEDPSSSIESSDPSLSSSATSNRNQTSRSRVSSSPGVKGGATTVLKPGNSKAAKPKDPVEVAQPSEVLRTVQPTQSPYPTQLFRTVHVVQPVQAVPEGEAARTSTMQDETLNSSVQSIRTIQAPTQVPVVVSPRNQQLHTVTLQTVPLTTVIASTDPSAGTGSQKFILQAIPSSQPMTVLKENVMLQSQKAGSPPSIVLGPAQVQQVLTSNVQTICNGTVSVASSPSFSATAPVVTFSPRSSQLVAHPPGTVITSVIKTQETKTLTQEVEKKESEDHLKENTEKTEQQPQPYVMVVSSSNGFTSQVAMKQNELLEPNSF

For GCTGGT, the binding signal with ELK1 is 1.23 fold enrichment (6-mer frequency, TF over GST control); with GABPA, 1.15 fold enrichment (6-mer frequency, TF over GST control); with ERG it was 1.28 fold enrichment (6-mer frequency, TF over GST control); with ELF1 it was 1.04 fold enrichment (6-mer frequency, TF over GST control); with EHF, 1.2 fold enrichment (6-mer frequency, TF over GST control); with SPI1, 1.19 fold enrichment (6-mer frequency, TF over GST control). The binding signal with SPIB is 1.18 fold enrichment (6-mer frequency, TF over GST control); in the test with SPIC it was 1.08 fold enrichment (6-mer frequency, TF over GST control); in the test with ELF4, 1.11 fold enrichment (6-mer frequency, TF over GST control); in the test with ELK4, 1.45 fold enrichment (6-mer frequency, TF over GST control); with ELF3, 1.16 fold enrichment (6-mer frequency, TF over GST control); with ETV1, 1.02 fold enrichment (6-mer frequency, TF over GST control). Further, the binding signal with ERF is 1.14 fold enrichment (6-mer frequency, TF over GST control); in the test with ETV3L, 1.19 fold enrichment (6-mer frequency, TF over GST control); in the test with ETS2, 1.17 fold enrichment (6-mer frequency, TF over GST control); with SPDEF, 1.2 fold enrichment (6-mer frequency, TF over GST control); with ETV7 it was 1.17 fold enrichment (6-mer frequency, TF over GST control); with ETV3 it was 1.29 fold enrichment (6-mer frequency, TF over GST control). In addition, in the test with ETV6, the binding signal is 1.13 fold enrichment (6-mer frequency, TF over GST control).
